Reference: article PMC7819943, “Rice protein-binding microarrays: a tool to detect cis-acting elements near promoter regions in rice”
Whole data set: some 68,000 sequences, median “fluorescence intensity (a.u.)” near 9,100, cut for the highest 2% near 16,000. Many of the other results were omitted from the sample, so the highest values are more common in it than they were.

Molecular target: OsWRKY34 (Oryza sativa, UniProt Q0JBA9 1-250)
Test: protein-binding microarray (RPBM); PBS, 2% BSA, 51.3 ng/ul salmon testes DNA, 50 uM zinc acetate, 200 nM TF, 25 C, 1 h; high values mean tight binding
Conditions: protein: recombinant; tags: N-terminal polyhistidine and DsRed monomer fusion (pET32a); label: CyDye5-dUTP incorporated in the synthesized complementary strand; 3' TTTTT single-stranded linker to array surface; dsDNA, one strand shown
Summary of the method: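 Using Ni–NTA, transcription factors fused N-terminally to polyhistidine and DsRed were purified after expression in E. coli BL21-CodonPlus. These were incubated at 200 nM with a blocked, double-stranded custom Agilent array for 1 h at 25 °C in a buffer containing 50 µM zinc acetate, and the array was washed. The binding signal is per-feature fluorescence intensity (arbitrary units) on an Axon 4000B scanner.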

Chain of OsWRKY34 (Q0JBA9 entry or part of it): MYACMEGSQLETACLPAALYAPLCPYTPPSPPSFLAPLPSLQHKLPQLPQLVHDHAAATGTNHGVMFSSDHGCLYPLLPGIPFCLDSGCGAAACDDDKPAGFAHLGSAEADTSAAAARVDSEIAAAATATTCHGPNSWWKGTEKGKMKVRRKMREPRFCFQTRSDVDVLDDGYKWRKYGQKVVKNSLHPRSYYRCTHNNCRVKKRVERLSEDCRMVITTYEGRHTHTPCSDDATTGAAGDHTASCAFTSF

| Sequence | binding signal |
| --- | --- |
| TTCTTTTCTTTTTCTTTTTCGTTTTCTTCTTATTCTTTTTCGGAGTCACCTAGTGCAG | 12900 fluorescence intensity (a.u.) |
| ATGTACTCCCTCCGTTTCAAAATGTTTGACACCGTTGACTCGGAGTCACCTAGTGCAG | 12300 fluorescence intensity (a.u.) |
| GACCAACCAAAACCTCCGATCACCTTGTCCCGTACTGAAACGGAGTCACCTAGTGCAG | 11000 fluorescence intensity (a.u.) |
| GTGGGTGGTGGTTTTTTTTTCCTTTTTCCTGGTTACGACCCGGAGTCACCTAGTGCAG | 23700 fluorescence intensity (a.u.) |
| ACTCTATTTAGATATTTTCCCACGCATCCGTCTCCTCCTCCGGAGTCACCTAGTGCAG | 9420 fluorescence intensity (a.u.) |
| CCATTTGTCCACCACCACCTCCACCACCTGACACGTCGTCCGGAGTCACCTAGTGCAG | 8050 fluorescence intensity (a.u.) |
| ACTATTACTACCTCAGTTTTGAAATGTATGACGTTGACTTCGGAGTCACCTAGTGCAG | 11000 fluorescence intensity (a.u.) |
| GTAAACTTATTCTTTGGGCGTTGTTATTATTTGGGGCAATCGGAGTCACCTAGTGCAG | 11400 fluorescence intensity (a.u.) |
| CGAACCAAGACAAGAAAATAGAACCATCCTATCTATCAGGCGGAGTCACCTAGTGCAG | 11500 fluorescence intensity (a.u.) |
| GAGGTAGGGAGAGGTTTCGTTAGGGTTTCGGGCGGGGATGCGGAGTCACCTAGTGCAG | 19900 fluorescence intensity (a.u.) |
| GTTGCTGTTTTTGATGGTCGTTGAGACAGATAGTTTGGTACGGAGTCACCTAGTGCAG | 8360 fluorescence intensity (a.u.) |
| ATTATAAGTTGTTTCTTCTTAGGTTGTGTTTAGTTCCTTGCGGAGTCACCTAGTGCAG | 9250 fluorescence intensity (a.u.) |
| CAAAATCCTTTTTCTTTTTTTCATTTTTTCTGTGCTTTTTCGGAGTCACCTAGTGCAG | 8680 fluorescence intensity (a.u.) |
| GGGCGGAGAGTTGGGGTTTGGGTTGGTGGCGGTGGGCCGGCGGAGTCACCTAGTGCAG | 14800 fluorescence intensity (a.u.) |
| GCAGTACACTGATACGATACAATCGTTGACTGTTTCAGGACGGAGTCACCTAGTGCAG | 9230 fluorescence intensity (a.u.) |
| AGCTCATCACTTCTTCTTGCATGCATGCACTACCGTCGGCCGGAGTCACCTAGTGCAG | 10400 fluorescence intensity (a.u.) |
| GATCGTGGGAGGGAGGATTGGCCGGTTGTACTACAGTTGACGGAGTCACCTAGTGCAG | 8660 fluorescence intensity (a.u.) |
| AGCTGGCTAAATCATATTTCCAAAGTCTCTCTCGTCTCTCCGGAGTCACCTAGTGCAG | 8510 fluorescence intensity (a.u.) |
| AATGGTCAAACATGTGAGAAAAAGTCAACGGCGTTATCTACGGAGTCACCTAGTGCAG | 15500 fluorescence intensity (a.u.) |
| TATAGGCCACTTGTGCCTCGGCTCACGTTGACCTGCCTTACGGAGTCACCTAGTGCAG | 8170 fluorescence intensity (a.u.) |

| Sequence | binding signal |
| --- | --- |
| CTATTCTTGTGCATTCTGTTTTTTATCGTACATGCTACAGCGGAGTCACCTAGTGCAG | 11800 fluorescence intensity (a.u.) |
| ATCCTGTATCGTCCAGAATGCTTCTTCCATCCTAATCACCCGGAGTCACCTAGTGCAG | 9220 fluorescence intensity (a.u.) |
| CTGCTCTAACTGAAGTGCCAGGTGACTTGCTTGGTTGGTTCGGAGTCACCTAGTGCAG | 18300 fluorescence intensity (a.u.) |
| CGTCTTGTCTTGGCGTATGTTGGCTTGTATGTTGTTCCGTCGGAGTCACCTAGTGCAG | 10500 fluorescence intensity (a.u.) |
| TGGTGGGTGCATTGTTGTTCACATTCCGGATCCCTGCATCCGGAGTCACCTAGTGCAG | 9220 fluorescence intensity (a.u.) |
| AGTCGCAGTGGTTTTGGTTGGTTGGTTGATTACATTTTGACGGAGTCACCTAGTGCAG | 20000 fluorescence intensity (a.u.) |
| CTCCATCTCGCATCTTCTCTTTCTCTTTCTCTTTCTCTTTCGGAGTCACCTAGTGCAG | 13300 fluorescence intensity (a.u.) |
| ACGCCGTTGATTTTTTTAAACATATTTGACCGTTCGTCTTCGGAGTCACCTAGTGCAG | 11400 fluorescence intensity (a.u.) |
| GGCATTTGGGTGTTATGCATGCCGGCCGGCCCGTACGTACCGGAGTCACCTAGTGCAG | 11700 fluorescence intensity (a.u.) |
| AGATGACTCCGTTGACTTTTAAACACATGTTTGATAATTCCGGAGTCACCTAGTGCAG | 16200 fluorescence intensity (a.u.) |
| ATGGAATCGATCACCTGCAATGCAACACCGTGCCATAATCCGGAGTCACCTAGTGCAG | 8520 fluorescence intensity (a.u.) |
| CGGCGGGCGGGAGGGCGGCGTTGATTTCGTTGGGGTTTGCCGGAGTCACCTAGTGCAG | 19100 fluorescence intensity (a.u.) |
| GTGTGGTGCGAGCAGTGATATTTTCTGTGTTGGGTCTGGGCGGAGTCACCTAGTGCAG | 8120 fluorescence intensity (a.u.) |
| ATTTTCTACTCTTTTGGTCCCACTAGTCATAGACTCTTTTCGGAGTCACCTAGTGCAG | 10800 fluorescence intensity (a.u.) |
| TTGTGGATTTTTTTTTTTTGAGAGGGATGGGTGTTTGATTCGGAGTCACCTAGTGCAG | 10900 fluorescence intensity (a.u.) |
| AAGAGACTTCTATATCTCTATATCCTTCTTATTTGCGTCCCGGAGTCACCTAGTGCAG | 8080 fluorescence intensity (a.u.) |
| CTGTGGTGGTGTGCATACGGGTTGGGGTGGAGGGCTGCTCCGGAGTCACCTAGTGCAG | 17900 fluorescence intensity (a.u.) |
| ATTTTCCTTGATTTTTTTTGTGTGTTTGGGAATTGGGATACGGAGTCACCTAGTGCAG | 12600 fluorescence intensity (a.u.) |
| ATACTTCATCCGTTTCTAAATATTTGATGCCGTTGACTTTCGGAGTCACCTAGTGCAG | 17600 fluorescence intensity (a.u.) |
| CATATACTCCCTCCGTTTTTTAATAGATGACGCCGTTGACCGGAGTCACCTAGTGCAG | 12300 fluorescence intensity (a.u.) |

| Sequence | binding signal |
| --- | --- |
| TTCGGTTTTTCTCTTCATCATTTCTCTTTATTTCTTTCTCCGGAGTCACCTAGTGCAG | 9290 fluorescence intensity (a.u.) |
| TTCATGGAGTCTACTACTCTACTCCCTCTATTTTCAAATACGGAGTCACCTAGTGCAG | 9010 fluorescence intensity (a.u.) |
| ATTTTTATAGTATTACATCTACGTGTAAAGTTTCATCTTTCGGAGTCACCTAGTGCAG | 8260 fluorescence intensity (a.u.) |
| TTTGGGGTTCAGCGGGCATTTGTTTTGATTGTTTCTTATTCGGAGTCACCTAGTGCAG | 23400 fluorescence intensity (a.u.) |
| CATTTTATTGTGAACTTTTTCCTTTTAAACTCGATGTTTACGGAGTCACCTAGTGCAG | 10700 fluorescence intensity (a.u.) |
| AGCGTTGACCATACTTAAATCACAGTTTTCTTTTCTTTTTCGGAGTCACCTAGTGCAG | 21800 fluorescence intensity (a.u.) |
| TTTGCTCCACACCACACAACACACATTGTACGGCGTTGCTCGGAGTCACCTAGTGCAG | 8210 fluorescence intensity (a.u.) |
| ATGGTGGGCTTGTATTGTCCTGCAGTCCTGCTTGTTTTACCGGAGTCACCTAGTGCAG | 10700 fluorescence intensity (a.u.) |
| GCAAGATCTCCATGATGCGACAGCTCTACCGTTACAATTACGGAGTCACCTAGTGCAG | 8100 fluorescence intensity (a.u.) |
| TCATAATGCATCAATCTATTACTTTAGCTATCTATTTATACGGAGTCACCTAGTGCAG | 9530 fluorescence intensity (a.u.) |
| TCGAGCTGGGTGGGGTTTTTATATGGGAGGAGAGGCCGCGCGGAGTCACCTAGTGCAG | 16800 fluorescence intensity (a.u.) |
| TCCACCATTGACCAATGCCACGTCCTGCCAAATCCTCCTCCGGAGTCACCTAGTGCAG | 10700 fluorescence intensity (a.u.) |
| TGACCACCATTGCTGCTTCTGCTTCTTCTTGTATGTATACCGGAGTCACCTAGTGCAG | 17200 fluorescence intensity (a.u.) |
| TAGTGTTGGTTTGATTTTTATATCACTAGAGATGAACTAACGGAGTCACCTAGTGCAG | 8560 fluorescence intensity (a.u.) |
| TCCTCTTCTTTTCTCTCCCTCCGCCACTCGACGCCCAACCCGGAGTCACCTAGTGCAG | 9310 fluorescence intensity (a.u.) |
| CCCACGTATTCCCCACCTTATCTCACTGTCTCGTGGGCCCCGGAGTCACCTAGTGCAG | 10500 fluorescence intensity (a.u.) |
| GTTTATTTGGGTTCTCTTATGTGTTGGTGTGTCGATGACCCGGAGTCACCTAGTGCAG | 8940 fluorescence intensity (a.u.) |
| ATGATAGGTCCTGGACTCACAAGTTATTGAGAACGGCACGCGGAGTCACCTAGTGCAG | 50900 fluorescence intensity (a.u.) |
